Experimental data taken from PubChem BioAssay AID1159580 (chemical genetic matrix, 2015).
Hit rate of the full screen: of about 5,500 compounds, about 2,000 (36%) were called active. Roughly 18% stayed inconclusive and do not appear here. Cut-off read from the data, not from the text of the source: active = normalized growth mostly below about 0.91 (no sharp cut-off); inconclusive = no clear call, values can overlap the other calls; inactive = mostly above about 0.92. This is one part of the list.

Experiment: chemical genetic growth profiling, strain panel (AID 1159580);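 note: tested at 20 µM; growth read once vehicle control cultures reached saturation at 30 °C; 1 = growth at the plate median or of vehicle wells; lower values mean less growth of the strain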
Conditions: growth OD

Measured: normalized growth

CC1=C2[C@](C)(C=CC1=O)C[C@H](O)[C@H]1[C@H](C)C(=O)O[C@]21C
inactive: S. cerevisiae deletion strains, locus YAL013W, strain DEP1, stronger effect = lower value 1.01 | S. cerevisiae deletion strains, locus YBR021W, strain FUR4, stronger effect = lower value 1 | S. cerevisiae deletion strains, locus YBR229C, strain ROT2, stronger effect = lower value 1.01 | S. cerevisiae deletion strains, locus YCL029C, strain bik1, stronger effect = lower value 1.03 | S. cerevisiae deletion strains, locus YDL035C, strain GPR1, stronger effect = lower value 1.02 | S. cerevisiae deletion strains, locus YDL074C, strain BRE1, stronger effect = lower value 1.01 | S. cerevisiae deletion strains, locus YDL101C, strain DUN1, stronger effect = lower value 1.02 | S. cerevisiae deletion strains, locus YDL134C, strain PPH21, stronger effect = lower value 1.01 | S. cerevisiae deletion strains, locus YDL185W, strain tfp1, stronger effect = lower value 1.03 | S. cerevisiae deletion strains, locus YDL192W, strain arf1, stronger effect = lower value 1.04 | S. cerevisiae deletion strains, locus YDR101C, strain arx1, stronger effect = lower value 1.01 | S. cerevisiae deletion strains, locus YDR150W, strain NUM1, stronger effect = lower value 1.01 | S. cerevisiae deletion strains, locus YDR162C, strain NBP2, stronger effect = lower value 1.03 | S. cerevisiae deletion strains, locus YDR318W, strain mcm21, stronger effect = lower value 1.03 | S. cerevisiae deletion strains, locus YDR388W, stronger effect = lower value 1.02 | S. cerevisiae deletion strains, locus YDR502C, strain sam2, stronger effect = lower value 1.03 | S. cerevisiae deletion strains, locus YEL061C, strain CIN8, stronger effect = lower value 1.01 | S. cerevisiae deletion strains, locus YER110C, stronger effect = lower value 1.03 | S. cerevisiae deletion strains, locus YER155C, strain BEM2, stronger effect = lower value 1.01 | S. cerevisiae deletion strains, locus YER167W, strain BCK2, stronger effect = lower value 1.02 | S. cerevisiae deletion strains, locus YGL078C, strain dbp3, stronger effect = lower value 1.04 | S. cerevisiae deletion strains, locus YGL086W, strain mad1, stronger effect = lower value 1.02 | S. cerevisiae deletion strains, locus YGL248W, strain PDE1, stronger effect = lower value 1.01 | S. cerevisiae deletion strains, locus YGR078C, strain PAC10, stronger effect = lower value 1.01 | S. cerevisiae deletion strains, locus YGR135W, strain pre9, stronger effect = lower value 1.01 | S. cerevisiae deletion strains, locus YGR229C, strain SMI1, stronger effect = lower value 1.01 | S. cerevisiae deletion strains, locus YGR252W, strain gcn5, stronger effect = lower value 1.07 | S. cerevisiae deletion strains, locus YHR030C, strain SLT2, stronger effect = lower value 1.01 | S. cerevisiae deletion strains, locus YHR079C, strain IRE1 (second series), stronger effect = lower value 1.03 | S. cerevisiae deletion strains, locus YHR094C, strain hxt1, stronger effect = lower value 1.03 | S. cerevisiae deletion strains, locus YHR129C, strain ARP1, stronger effect = lower value 1.01 | S. cerevisiae deletion strains, locus YHR200W, strain rpn10, stronger effect = lower value 1.03 | S. cerevisiae deletion strains, locus YIL066C, strain RNR3, stronger effect = lower value 1.03 | S. cerevisiae deletion strains, locus YIL073C, strain SPO22, stronger effect = lower value 1.1 | S. cerevisiae deletion strains, locus YIL125W, strain kgd1, stronger effect = lower value 1.03 | S. cerevisiae deletion strains, locus YIR030C, strain dcg1, stronger effect = lower value 1.02 | S. cerevisiae deletion strains, locus YJL095W, strain BCK1, stronger effect = lower value 1.01 | S. cerevisiae deletion strains, locus YJL134W, strain LCB3, stronger effect = lower value 1 | S. cerevisiae deletion strains, locus YJL168C, strain set2, stronger effect = lower value 1.03 | S. cerevisiae deletion strains, locus YJL187C, strain SWE1 (second series), stronger effect = lower value 1.01 | S. cerevisiae deletion strains, locus YJR043C, strain POL32, stronger effect = lower value 1.02 | S. cerevisiae deletion strains, locus YJR075W, strain HOC1, stronger effect = lower value 1.02 | S. cerevisiae deletion strains, locus YKL009W, strain mrt4, stronger effect = lower value 1.04 | S. cerevisiae deletion strains, locus YKL068W, stronger effect = lower value 1.04 | S. cerevisiae deletion strains, locus YKL085W, strain MDH1 (second series), stronger effect = lower value 1.02 | S. cerevisiae deletion strains, locus YKL085W, strain MDH1, stronger effect = lower value 1.02 | S. cerevisiae deletion strains, locus YKL190W, strain CNB1, stronger effect = lower value 1.01 | S. cerevisiae deletion strains, locus YKR001C, strain vps1, stronger effect = lower value 1.03 | S. cerevisiae deletion strains, locus YLR039C, strain RIC1, stronger effect = lower value 1.07 | S. cerevisiae deletion strains, locus YLR058C, strain SHM2, stronger effect = lower value 1.02 | S. cerevisiae deletion strains, locus YLR102C, strain apc9, stronger effect = lower value 1.02 | S. cerevisiae deletion strains, locus YLR262C, strain YPT6, stronger effect = lower value 1.05 | S. cerevisiae deletion strains, locus YLR268W, strain sec22, stronger effect = lower value 1.02 | S. cerevisiae deletion strains, locus YLR330W, strain CHS5, stronger effect = lower value 1.01 | S. cerevisiae deletion strains, locus YLR342W, strain FKS1 (second series), stronger effect = lower value 1.02 | S. cerevisiae deletion strains, locus YLR371W, strain rom2, stronger effect = lower value 1.03 | S. cerevisiae deletion strains, locus YLR418C, strain cdc73, stronger effect = lower value 1.04 | S. cerevisiae deletion strains, locus YML016C, strain PPZ1, stronger effect = lower value 1.01 | S. cerevisiae deletion strains, locus YML032C, strain rad52, stronger effect = lower value 1.05 | S. cerevisiae deletion strains, locus YML124C, strain tub3, stronger effect = lower value 1.03 | S. cerevisiae deletion strains, locus YMR078C, strain ctf18, stronger effect = lower value 1.04 | S. cerevisiae deletion strains, locus YMR223W, strain ubp8, stronger effect = lower value 1.04 | S. cerevisiae deletion strains, locus YMR263W, strain SAP30, stronger effect = lower value 1 | S. cerevisiae deletion strains, locus YMR307W, strain GAS1, stronger effect = lower value 1.08 | S. cerevisiae deletion strains, locus YNL067W, strain RPL9B, stronger effect = lower value 1.01 | S. cerevisiae deletion strains, locus YNL128W, strain TEP1, stronger effect = lower value 1.02 | S. cerevisiae deletion strains, locus YNL153C, strain GIM3, stronger effect = lower value 0.999 | S. cerevisiae deletion strains, locus YNL233W, strain BNI4, stronger effect = lower value 1.01 | S. cerevisiae deletion strains, locus YNL250W, strain rad50, stronger effect = lower value 1.06 | S. cerevisiae deletion strains, locus YNL271C, strain bni1, stronger effect = lower value 1.03 | S. cerevisiae deletion strains, locus YNL298W, strain CLA4, stronger effect = lower value 1.03 | S. cerevisiae deletion strains, locus YNL307C, strain MCK1, stronger effect = lower value 1.04 | S. cerevisiae deletion strains, locus YNL322C, strain KRE1, stronger effect = lower value 1.02 | S. cerevisiae deletion strains, locus YNR052C, strain pop2, stronger effect = lower value 1.04 | S. cerevisiae deletion strains, locus YOL006C, strain TOP1, stronger effect = lower value 1.03 | S. cerevisiae deletion strains, locus YOL012C, strain htz1 0.937 | S. cerevisiae deletion strains, locus YOL147C, strain pex11, stronger effect = lower value 1.03 | S. cerevisiae deletion strains, locus YOR061W, strain CKA2, stronger effect = lower value 1.01 | S. cerevisiae deletion strains, locus YOR069W, strain VPS5, stronger effect = lower value 1 | S. cerevisiae deletion strains, locus YOR136W, strain idh2, stronger effect = lower value 1.03 | S. cerevisiae deletion strains, locus YOR144C, strain elg1, stronger effect = lower value 1.02 | S. cerevisiae deletion strains, locus YOR184W, strain ser1, stronger effect = lower value 1.04 | S. cerevisiae deletion strains, locus YOR316C, strain cot1, stronger effect = lower value 1.02 | S. cerevisiae deletion strains, locus YPL055C, strain LGE1, stronger effect = lower value 1.03 | S. cerevisiae deletion strains, locus YPL241C, strain CIN2, stronger effect = lower value 1.01 | S. cerevisiae deletion strains, locus YPR119W, strain clb2, stronger effect = lower value 1.03 | S. cerevisiae deletion strains, locus YPR141C, strain kar3, stronger effect = lower value 1.04 | S. cerevisiae deletion strains, locus YPR163C, strain tif3, stronger effect = lower value 1.02 | S. cerevisiae deletion strains, locus YPR167C, strain met16, stronger effect = lower value 1.02 | S. cerevisiae deletion strains, strain wtn01, stronger effect = lower value 1 | S. cerevisiae strains, strain wild type, stronger effect = lower value 1.02
